Rce1 inhib: blocks yeast Ras-converting enzyme; Q03530; yeast membranes, quenched prenylated peptide cleavage fluorescence; calls only; hit rate 0.27% among 290,000; AID 2563;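 active = fall in fluorescence gain of 50% or more versus controls, with final raw signal at or below 3038400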;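 note: plate controls were neutral control wells for no effect and wells lacking membranes for full effect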
Target sequence (Q03530 whole entry, looked up): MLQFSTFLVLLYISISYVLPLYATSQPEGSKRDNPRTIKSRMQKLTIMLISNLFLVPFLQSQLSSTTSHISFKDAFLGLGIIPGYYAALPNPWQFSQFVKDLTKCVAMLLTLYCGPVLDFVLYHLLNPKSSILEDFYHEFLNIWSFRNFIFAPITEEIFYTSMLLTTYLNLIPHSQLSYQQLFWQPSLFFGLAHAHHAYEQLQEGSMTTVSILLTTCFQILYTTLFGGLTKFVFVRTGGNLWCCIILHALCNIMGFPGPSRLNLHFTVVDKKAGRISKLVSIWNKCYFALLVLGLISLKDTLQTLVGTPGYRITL
tim23-1 inh: growth inhibitors of tim23-1 mutant yeast. S. cerevisiae tim23-1 growth, BacTiter-Glo luminescence, 24 h. inhibition, % at 20 µM. hit rate 1.3% among 330,000;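 active = growth inhibition of the mutant yeast at or above 50%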;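 note: temperature-sensitive mutant grown at 25 °C; plate controls were DMSO-treated mutant yeast for no effect and medium wells lacking yeast for full effect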
PfHsp90 set2: growth inhibition of yeast expressing Plasmodium Hsp90. S. cerevisiae expressing PfHsp90, BacTiter-Glo ATP, 48 h; yeast lacking PDR1 and PDR3 efflux regulators. inhibition, % at 9.4 µM. hit rate 0.32% among 310,000. AID 504621;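 active = every replicate shows inhibition above about 80%, whatever the replicate mean, limit read from the data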;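 note: 0% = DMSO neutral controls and 100% = 20 µM radicicol positive controls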
TIM10 inh: inhibits growth of TIM10 yeast strain. S. cerevisiae TIM10 strain growth, BacTiter-Glo luminescence, 24 h. inhibition, % at 10 µM. hit rate 1.4% among 330,000;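 active = inhibition of 40% or more at the single tested concentration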;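 note: wild-type TIM10 isogenic control strain grown at permissive 25 °C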
tim10-1 inh: tim10-1 yeast growth inhibition. hit rate 2.2% among 330,000. S. cerevisiae tim10-1 ts strain growth, BacTiter-Glo, 24 h. inhibition, % at 20 µM;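 active = inhibition of at least 40%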;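 note: mutant grown at 25 °C; 0% = DMSO wells with yeast and 100% = wells holding no yeast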
tim10-1 confirm: confirmation of tim10-1 mutant yeast growth inhibitors; S. cerevisiae tim10-1 ts strain growth, BacTiter-Glo, 24 h; inhibition, % at 20 µM; hit rate 56% among 7,400; AID 463213; shares compounds with tim10-1 inh;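 active = inhibition of yeast growth at or above a set limit in either of two repeat tests at 20 µM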;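 note: tim10-1 mutant grown at permissive 25 °C to find synthetic lethal compounds; 0% = DMSO yeast wells and 100% = medium wells without yeast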
TIM10 conf: TIM10 yeast growth inhibition, confirmed; hit rate 63% among 4,600; AID 463215; S. cerevisiae tim10 strain growth, BacTiter-Glo luminescence, 24 h; inhibition, % at 10 µM; shares compounds with TIM10 inh;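 active = inhibition of yeast growth at or above a set limit in either of two replicates at 10 µM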;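 note: this counterscreen used the strain with wild-type TIM10; 0% = yeast with DMSO and 100% = medium wells lacking yeast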
tim23-1 confirm: tim23-1 yeast growth inhibition, confirmed | shares compounds with tim23-1 inh | S. cerevisiae tim23-1 growth, BacTiter-Glo luminescence, 24 h | inhibition, % at 20 µM | hit rate 83% among 4,400;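 active = inhibition above about 39% in either of two replicate wells at 20 µM, limit read from the data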;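 note: temperature-sensitive tim23-1 mutant grown at 25 °C; 0% = DMSO wells with yeast and 100% = medium wells without yeast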
* hit, by the source's call; i = inactive; · = not tested or not shown. The list is not random: actives were taken first. Their share in the collection is about 3.7%.

SMILES | Rce1 inhib | tim23-1 inh | PfHsp90 set2 | TIM10 inh | tim10-1 inh | tim10-1 confirm | tim23-1 confirm | others
Clc1ccc(/C=C/c2nc3ccccc3[nH]2)c(Cl)c1 | i | 62* | · | 50* | 41* | 41* | 76* | TIM10 conf=32*
O=[N+]([O-])c1cc(Cl)cc2c1nc(NCCO)c1ccccc12 | i | 55* | -5 | 40 | 67* | 50* | 47*
Oc1c(Br)cc(Br)cc1C=Nc1cccnc1 | i | 79* | 101* | 67* | 57* | 42* | 90* | TIM10 conf=48*
O=C(Cc1c(F)cccc1Cl)c1ccc(O)cc1O | i | 67* | -20 | 56* | 48* | 60* | 68* | TIM10 conf=58*
CC1CCN(S(=O)(=O)c2cccc(C(=O)N3CCN(c4ccc(F)cc4)CC3)c2)CC1 | i | 24 | 6 | 6 | 22 | · | ·
O=S(=O)(Nc1ccc(F)cc1Cl)c1ccc(-c2cnc(C3CC3)o2)cc1 | i | 55* | -36 | 18 | 53* | 17 | 49*
COc1ccc(CCNCC(=O)Nc2ccc(C(=O)N3CCCCC3)cc2)cc1 | i | 10 | 3 | -9 | 12 | · | ·
COC(=O)C(C)Nc1cccc(Br)c1 (configuration not stated) | i | -1 | -12 | -2 | -1 | · | ·
Cc1cc(C(=O)O/N=C(\N)c2ccncc2)ccc1[N+](=O)[O-] | i | 11 | 0 | 4 | 13 | · | ·
O=C(Cn1nc(Cl)nc1Cl)c1cc2ccccc2oc1=O | i | 72* | 11 | 57* | 59* | 53* | 69* | TIM10 conf=44*
CC(C)C(C)(C#N)NC(=O)CSc1nnc(-c2ccccc2)o1 (configuration not stated) | i | 6 | 7 | 6 | -2 | · | ·
COc1cccc(/C=C2\C(=O)N(c3cccc(C)c3)C(=O)c3ccccc32)c1 | i | 75* | -58 | 41* | 43* | 46* | 68* | TIM10 conf=46*
COc1ccc(C(=O)NC(=S)NCc2ccco2)cc1Br | i | 54* | -31 | 21 | 46* | 38* | 53*
OCCCNc1nc(-c2ccc(Cl)cc2)nc2ccccc12 | i | 60* | 28 | 34 | 43* | 27 | 31
COc1cc(Br)cc(C=Nc2cccc(C(F)(F)F)c2)c1O | i | · | -5 | · | · | · | ·
COc1cccc(CN2CCC(Oc3ccc(C(=O)NCc4ccccn4)cc3)CC2)c1O | i | -10 | 7 | -8 | -8 | · | ·
COc1cc(NC(=O)CSCc2cnn(-c3ccccc3)c2-n2cccc2)cc(OC)c1 | i | 21 | -4 | 18 | 10 | · | ·
O=[N+]([O-])/C=C/c1cn(Cc2ccc(F)cc2)c2ccccc12 | i | 65* | · | 69* | 72* | 66* | 71* | TIM10 conf=74*
Cc1ccccc1NC(=S)NCc1ccc2[nH]c3c(c2c1)CCCC3 | i | 56* | -30 | 47* | 49* | 30 | 48* | TIM10 conf=43*
O=C(NC(=O)c1ccccc1F)OCc1ccc(Cl)cc1Cl | i | 50* | 6 | 18 | 46* | 27 | 45*
CN(CC(=O)Nc1ccccc1Br)C(=O)CNC(=O)c1ccco1 | i | 6 | 14 | -4 | 2 | · | ·
C=CCOc1cccc(C2C(C(=O)c3cc4ccccc4o3)=C(O)C(=O)N2c2cc(C)on2)c1 (configuration not stated) | i | 4 | 0 | -5 | 17 | · | ·
COc1ccccc1OCC(=O)N(Cc1nc(-c2ccccc2)no1)C1CCCCC1 | · | 52* | -2 | 27 | 42* | 31* | 51*
Cc1ccc(C(OCC(O)CNC(C)c2ccccc2)c2ccccc2)cc1 (configuration not stated) | i | 54* | 8 | 59* | 62* | 61* | 39* | TIM10 conf=52*
CC(C)CNS(=O)(=O)c1ccc(S(=O)(=O)N2CCC(N3CCCCC3)CC2)cc1 | i | 7 | 16 | -22 | 3 | · | ·
SMILES | Rce1 inhib | tim23-1 inh | PfHsp90 set2 | TIM10 inh | tim10-1 inh | tim10-1 confirm | tim23-1 confirm | others
CC(C)(C)OC(=O)C[C@H]1C/C=C\C[C@@H](CC(=O)N(CCO)Cc2ccccc2)C(=O)NC[C@@H](c2ccccc2)OC1=O | · | 8 | -3 | 5 | -2 | · | ·
Cc1ccc(-c2csc(NC(=O)/C=C/c3ccco3)c2C(=O)O)cc1 | i | 79* | 28 | 81* | 76* | 74* | 89* | TIM10 conf=79*
CC(NC(=S)Nc1ccc(Cl)cc1)C(c1ccccc1)N1CCOCC1 (configuration not stated) | i | 24 | -7 | 29 | 34 | · | ·
Cn1c2ccccc2c(=O)c2c(=O)n(Cc3ccccc3)c(-c3ccc(F)cc3)nc21 | i | 23 | -6 | 28 | 12 | · | ·
CCOc1ccccc1NC(=O)c1nc(S(=O)(=O)Cc2cccc(C)c2)ncc1Cl | i | 81* | -35 | 41* | 44* | 44* | 83* | TIM10 conf=71*
CCOc1nc(CC)nc(NC(=O)NS(=O)(=O)c2ccccc2Cl)n1 | i | 6 | -1 | -10 | 9 | · | ·
Cc1ccc(NC(=O)c2cccc3c2C(=O)N(C2CCCCC2)C3)c(Cl)c1 | i | 37 | -12 | 6 | 40 | · | ·
CCOC(=O)c1ccsc1NC(=O)CCS(=O)(=O)c1ccccc1 | i | 62* | -15 | 43* | 54* | 42* | 51* | TIM10 conf=38*
Cc1nc2ccccc2c(=O)n1/N=C/c1ccc([N+](=O)[O-])o1 | i | 71* | · | 50* | 53* | 75* | 73* | TIM10 conf=68*
O=C(NC(=S)N(CCc1ccccc1)CCc1ccccc1)c1ccco1 | i | 51* | -59 | 42* | 49* | 44* | 51* | TIM10 conf=-10
CCn1c(Sc2ccc(N)cc2Cl)nc2ccccc21 | i | 66* | 22 | 44* | 47* | 50* | 47* | TIM10 conf=47*
CC1CCc2nc(NC(=O)CN3CCN(c4ccc(F)cc4)CC3)sc2C1 (configuration not stated) | i | 55* | 45 | 28 | 51* | 28 | 37
O=C(c1c(Cl)cccc1Cl)N1CCN(c2ncccn2)CC1 | i | 19 | -2 | 10 | 4 | · | ·
Cc1cccc(C(=O)OCC(=O)N2CC(C)CC(C)C2)c1C (configuration not stated) | · | 22 | 14 | 3 | 2 | · | ·
CCCOc1cccc(-c2cc(C(=O)N/N=C/c3ccccn3)c3ccccc3n2)c1 | i | 41 | -10 | 27 | 19 | · | ·
Cc1ccc(C(=O)NCC(=O)NCC(c2cccs2)N2CCOCC2)cc1C (configuration not stated) | i | 15 | 73 | 1 | 5 | · | ·
c1ccc(-c2nc(-c3ccccn3)no2)cc1 | i | 19 | 41 | 3 | -3 | · | ·
CC(C)N(CCC(=O)c1ccc2ccccc2c1)Cc1ccccc1 | · | 58* | 114* | 28 | 92* | 92* | 86*
